Data reported in PMC4552634, “A New Set of Chemical Starting Points with Plasmodium falciparum Transmission-Blocking Potential for Antimalarial Drug Discovery” (PLoS ONE, 2015).
Hit rate of the full screen: of about 13,000 compounds, about 3,200 (25%) showed an effect of 50% or more. This is one part of the list.

These molecules were tested on P. falciparum stage V gametocytes. Conditions: 48 h, 5 µM; inhibitor.
Set-up: BacTiter-Glo ATP luminescence viability of purified stage V gametocytes in 384-well plates, per cent inhibition versus DMSO

SMILES	% Inhibition [%]
O=C(Nc1ccc(Cl)cc1)c1cccc(CN2CCCN(Cc3cccc(O)c3)CC2)c1 [TCMDC-135963]	-7.455
Cc1[nH]c(C)c(-c2ccc(Br)cc2)c(=O)c1Br [TCMDC-137537]	28.95
CCCCN(C)CC#Cc1ccc2[nH]c(C)c(Cl)c(=O)c2c1 [TCMDC-136185]	85.15
O=C(/C=C/c1ccc(-c2nc3ccc(Cl)cc3[nH]2)cc1)NCc1cccc(F)c1 [TCMDC-140444]	-5.382
CN1CCN(c2ccnc3cc4ccccc4cc23)CC1 [TCMDC-124200]	1.444
CC(=O)c1ccc2cc(C(=O)NC3CCC(CCN4CCc5ccc(-c6noc(C)n6)cc5CC4)CC3)[nH]c2c1 (centres unmarked) [TCMDC-140072]	-66.89
O=C(O)C(F)(F)F.c1cncc(CCNCc2cccc(-c3ccc(-c4nc5ccccc5[nH]4)s3)c2)c1 [TCMDC-132877]	-12.84
COc1ccc(Nc2nc(NCc3cccnc3)cc(-c3ccc(OC)cc3)n2)cc1 [TCMDC-133467]	9.957
O=C(C=Cc1ccc(Cl)c(Cl)c1)NCCCCCN1CCC(CCNC(=O)c2sc3ccccc3c2Cl)CC1 [TCMDC-139567]	38.26
Cc1ccc2nc(C)cc(N/N=C/c3ccc([N+](=O)[O-])cc3)c2c1 [TCMDC-142070]	109.1
CCN1CCN(Cc2c(O)ccc3c(=O)c(Oc4cc(C)cc(C)c4)c(C(F)(F)F)oc23)CC1 [TCMDC-125696]	11.78
Cc1ccc(C2CC(=O)CC(c3ccccn3)C2[N+](=O)[O-])cc1 (stereo not drawn) [TCMDC-139131]	6.685
O=C(Cc1cccc(O)c1)Nc1ccc(-c2cccc(-c3nc4ccc(C(F)(F)F)cc4[nH]3)c2)cc1 [TCMDC-132176]	0.6072
O=C(Nc1cc(C(F)(F)F)cc(C(F)(F)F)c1)N1CCC(CCN2CCC(c3c[nH]c4ccccc34)CC2)CC1 [TCMDC-140189]	108.5
O=C(CCCCCNC(=O)c1ccc(O)c(-c2ccc(Cl)c(Cl)c2)c1)NCCN1CCCC1 [TCMDC-140826]	-20.01
COc1ccc2nccc([C@@H](O)CN3CCC(NC(=O)c4ccc(OC)c(N)c4)CC3)c2c1 [TCMDC-140772]	8.441
CN1CCCC1CCNCc1ccc(-c2ccc(CNCCc3ccccc3)cn2)cc1 (centres unmarked) [TCMDC-141617]	85.17
O=C(NCC1CCN(CC2CCCCC2)C1)c1cc(-c2cccc(C(F)(F)F)c2)cs1.O=C(O)C(F)(F)F (stereo not drawn) [TCMDC-134422]	101.5
Nc1nccc2ccc(-c3cccnc3)cc12 [TCMDC-136599]	30.25
COc1ccc(-c2onc(C(F)(F)F)c2-c2cc3ccccc3o2)c(O)c1 [TCMDC-124534]	7.209
CCC(ON1C(N)=NC(N)=NC1(C)C)c1ccccc1 (centres unmarked) [TCMDC-131604]	-12.67
CS(=O)(=O)N1CC2(CCN(CCC(NC(=O)NCc3ccccc3Cl)c3ccc(Cl)c(Cl)c3)CC2)c2ccccc21 (centres unmarked) [TCMDC-141768]	10.44
O=C(/C=C/c1ccc(Cl)c(Cl)c1)NC1CCC(CN2CCC(c3c[nH]c4ccccc34)CC2)CC1 (centres unmarked) [TCMDC-139447]	56.58
